Test results as given in paper PMC7862700, “An all-to-all approach to the identification of sequence-specific readers for epigenetic DNA modifications on cytosine”.

Experiments:
Experiment in all cases: DAPPL (digital affinity profiling via proximity ligation, sequencing); 10 mM Tris-HCl pH 7.5, 50 mM NaCl, 1 mM DTT, 4% glycerol, room temperature, 30 min; GST-TFs on glutathione beads, 16-mer random dsDNA library, 0.1% formaldehyde crosslink after washing; high values mean tight binding
[1] = target: T1, FEV (Homo sapiens, UniProt Q99581 1-238); details: protein: recombinant; tags: N-terminal GST; dsDNA, one strand shown
T1 sequence: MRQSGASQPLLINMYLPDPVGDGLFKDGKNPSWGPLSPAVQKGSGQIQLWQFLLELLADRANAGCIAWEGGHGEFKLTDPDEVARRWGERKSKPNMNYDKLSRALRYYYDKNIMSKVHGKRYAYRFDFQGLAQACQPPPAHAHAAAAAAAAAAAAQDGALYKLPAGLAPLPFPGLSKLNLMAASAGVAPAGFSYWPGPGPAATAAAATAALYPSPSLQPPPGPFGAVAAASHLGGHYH
Summary of the method: (§1)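 Beads coated with glutathione captured GST-fused human transcription factors that had been expressed in yeast, and the factors were then given DNA barcodes and pooled with a tag-only sample. The pools were incubated with 200 nmole of a random double-stranded 16-mer DNA library in Tris/NaCl/DTT/glycerol buffer for 30 min at room temperature, washed, crosslinked with 0.1% formaldehyde and proximity-ligated with BsaI/T4 ligase at 37 °C for 1 h. PCR amplification and Illumina NextSeq500 sequencing came last. Binding signal is each hexamer's read frequency for a factor divided by its frequency for the tag-only sample.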

[2] = target: ETV5 (Homo sapiens, UniProt P41161 1-510); details: protein: recombinant; tags: N-terminal GST; dsDNA, one strand shown
Summary of the method: as §1

[3] = target: HSF1 (Homo sapiens, UniProt Q00613 1-529); details: protein: recombinant; tags: N-terminal GST; chain copies: 3; dsDNA, one strand shown
Summary of the method: as §1

[4] = target: T2, SPIC (Homo sapiens, UniProt Q8N5J4 1-248); details: protein: recombinant; tags: N-terminal GST; dsDNA, one strand shown
T2 sequence: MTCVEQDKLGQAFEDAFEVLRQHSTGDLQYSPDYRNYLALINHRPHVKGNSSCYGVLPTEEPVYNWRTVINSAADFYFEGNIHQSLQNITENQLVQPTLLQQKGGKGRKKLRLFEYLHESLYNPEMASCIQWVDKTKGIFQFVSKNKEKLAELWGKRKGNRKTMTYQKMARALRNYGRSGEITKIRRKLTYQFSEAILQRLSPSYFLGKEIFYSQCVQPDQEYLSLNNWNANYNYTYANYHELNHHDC
Summary of the method: as §1

[5] = target: ELF4 (Homo sapiens, UniProt Q99607 1-663); details: protein: recombinant; tags: N-terminal GST; dsDNA, one strand shown
Summary of the method: as §1

[6] = target: T3, ELK4 (Homo sapiens, UniProt P28324-2 1-405); details: protein: recombinant; tags: N-terminal GST; dsDNA, one strand shown
T3 sequence: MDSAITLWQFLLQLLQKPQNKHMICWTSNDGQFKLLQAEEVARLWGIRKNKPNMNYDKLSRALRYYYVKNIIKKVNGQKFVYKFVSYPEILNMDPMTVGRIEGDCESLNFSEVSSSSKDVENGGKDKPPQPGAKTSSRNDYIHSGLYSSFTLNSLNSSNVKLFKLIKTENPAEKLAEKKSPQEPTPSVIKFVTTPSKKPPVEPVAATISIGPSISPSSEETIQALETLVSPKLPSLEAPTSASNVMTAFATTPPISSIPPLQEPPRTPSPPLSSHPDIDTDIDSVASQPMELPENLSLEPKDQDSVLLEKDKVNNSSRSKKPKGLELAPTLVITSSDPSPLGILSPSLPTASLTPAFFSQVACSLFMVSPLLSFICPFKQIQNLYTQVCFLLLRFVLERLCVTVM
Summary of the method: as §1

[7] = target: T4, ETV2 (Homo sapiens, UniProt O00321 1-342); details: protein: recombinant; tags: N-terminal GST; dsDNA, one strand shown
T4 sequence: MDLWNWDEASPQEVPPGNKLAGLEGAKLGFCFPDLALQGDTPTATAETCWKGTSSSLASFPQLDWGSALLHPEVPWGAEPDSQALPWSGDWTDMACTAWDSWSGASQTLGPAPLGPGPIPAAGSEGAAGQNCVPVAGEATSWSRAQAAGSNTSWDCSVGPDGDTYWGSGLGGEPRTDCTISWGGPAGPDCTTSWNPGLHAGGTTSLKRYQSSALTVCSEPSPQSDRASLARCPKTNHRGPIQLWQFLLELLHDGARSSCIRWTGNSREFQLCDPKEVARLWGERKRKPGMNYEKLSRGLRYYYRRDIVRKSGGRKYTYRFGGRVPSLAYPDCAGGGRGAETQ
Summary of the method: as §1

[8] = target: T5, ELF3 (Homo sapiens, UniProt P78545 1-371); details: protein: recombinant; tags: N-terminal GST; dsDNA, one strand shown
T5 sequence: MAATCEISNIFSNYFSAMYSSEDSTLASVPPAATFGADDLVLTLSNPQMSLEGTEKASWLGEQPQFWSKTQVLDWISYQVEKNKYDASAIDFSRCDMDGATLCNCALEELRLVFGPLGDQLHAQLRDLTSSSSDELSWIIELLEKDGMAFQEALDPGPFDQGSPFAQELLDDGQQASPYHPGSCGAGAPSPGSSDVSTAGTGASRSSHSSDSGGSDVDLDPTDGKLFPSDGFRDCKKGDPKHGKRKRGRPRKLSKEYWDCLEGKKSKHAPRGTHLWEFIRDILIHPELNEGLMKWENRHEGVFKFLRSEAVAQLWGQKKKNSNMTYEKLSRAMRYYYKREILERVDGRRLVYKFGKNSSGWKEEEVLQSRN
Summary of the method: as §1

[9] = target: CRX (Homo sapiens, UniProt O43186 1-299); details: protein: recombinant; tags: N-terminal GST; dsDNA, one strand shown
Summary of the method: as §1

[10] = target: ETV1 (Homo sapiens, UniProt P50549 1-477); details: protein: recombinant; tags: N-terminal GST; dsDNA, one strand shown
Summary of the method: as §1

[11] = target: T6, ERF (Homo sapiens, UniProt P50548 1-548); details: protein: recombinant; tags: N-terminal GST; dsDNA, one strand shown
T6 sequence: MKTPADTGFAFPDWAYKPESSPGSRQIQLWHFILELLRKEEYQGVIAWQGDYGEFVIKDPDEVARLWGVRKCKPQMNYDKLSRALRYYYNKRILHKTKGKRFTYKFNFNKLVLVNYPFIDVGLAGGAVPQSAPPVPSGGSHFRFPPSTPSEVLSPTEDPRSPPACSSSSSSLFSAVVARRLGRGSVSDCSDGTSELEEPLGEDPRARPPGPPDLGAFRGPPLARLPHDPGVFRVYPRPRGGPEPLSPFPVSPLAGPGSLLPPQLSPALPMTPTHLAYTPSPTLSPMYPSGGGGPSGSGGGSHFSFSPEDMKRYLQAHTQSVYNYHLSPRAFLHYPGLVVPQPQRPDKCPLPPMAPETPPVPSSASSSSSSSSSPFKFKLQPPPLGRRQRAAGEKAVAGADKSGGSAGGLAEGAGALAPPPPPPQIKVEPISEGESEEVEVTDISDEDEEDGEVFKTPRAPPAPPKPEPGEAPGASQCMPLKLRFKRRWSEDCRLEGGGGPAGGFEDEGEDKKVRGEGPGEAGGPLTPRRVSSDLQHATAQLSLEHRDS
Summary of the method: as §1

[12] = target: T7, ETV3L (Homo sapiens, UniProt Q6ZN32 1-361); details: protein: recombinant; tags: N-terminal GST; dsDNA, one strand shown
T7 sequence: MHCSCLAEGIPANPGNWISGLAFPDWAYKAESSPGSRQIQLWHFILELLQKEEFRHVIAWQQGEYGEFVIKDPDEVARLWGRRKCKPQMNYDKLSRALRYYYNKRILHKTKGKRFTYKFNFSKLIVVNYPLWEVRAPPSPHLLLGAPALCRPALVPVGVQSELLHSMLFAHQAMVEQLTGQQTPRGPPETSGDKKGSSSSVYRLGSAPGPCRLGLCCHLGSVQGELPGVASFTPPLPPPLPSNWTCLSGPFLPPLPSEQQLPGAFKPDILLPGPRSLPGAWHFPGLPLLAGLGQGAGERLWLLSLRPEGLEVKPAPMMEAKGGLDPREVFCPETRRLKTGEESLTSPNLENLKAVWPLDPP
Summary of the method: as §1

[13] = target: T8, ETS2 (Homo sapiens, UniProt P15036 1-469); details: protein: recombinant; tags: N-terminal GST; dsDNA, one strand shown
T8 sequence: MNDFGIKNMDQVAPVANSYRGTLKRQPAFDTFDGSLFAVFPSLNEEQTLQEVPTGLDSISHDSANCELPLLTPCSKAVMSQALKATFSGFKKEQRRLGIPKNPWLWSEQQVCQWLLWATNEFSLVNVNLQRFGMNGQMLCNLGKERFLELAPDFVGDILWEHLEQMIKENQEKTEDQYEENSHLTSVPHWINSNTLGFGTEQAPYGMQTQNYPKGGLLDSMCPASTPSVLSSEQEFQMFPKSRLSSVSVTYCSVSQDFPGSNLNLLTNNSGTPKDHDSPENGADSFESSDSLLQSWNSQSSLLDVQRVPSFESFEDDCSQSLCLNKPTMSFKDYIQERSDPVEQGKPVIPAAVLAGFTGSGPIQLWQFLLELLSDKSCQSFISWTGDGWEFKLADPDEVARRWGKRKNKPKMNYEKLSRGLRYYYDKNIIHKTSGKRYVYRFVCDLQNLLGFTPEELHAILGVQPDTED
Summary of the method: as §1

[14] = target: T9, SPDEF (Homo sapiens, UniProt O95238 1-335); details: protein: recombinant; tags: N-terminal GST; dsDNA, one strand shown
T9 sequence: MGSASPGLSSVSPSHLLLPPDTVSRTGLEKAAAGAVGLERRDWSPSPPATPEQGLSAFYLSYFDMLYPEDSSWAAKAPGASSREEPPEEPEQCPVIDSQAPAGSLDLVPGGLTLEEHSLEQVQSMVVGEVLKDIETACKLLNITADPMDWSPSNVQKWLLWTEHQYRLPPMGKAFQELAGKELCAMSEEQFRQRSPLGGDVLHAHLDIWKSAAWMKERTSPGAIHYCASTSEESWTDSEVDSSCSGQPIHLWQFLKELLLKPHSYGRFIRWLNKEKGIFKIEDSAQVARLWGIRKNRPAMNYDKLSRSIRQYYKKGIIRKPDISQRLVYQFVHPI
Summary of the method: as §1

[15] = target: T10, ETV7 (Homo sapiens, UniProt Q9Y603 1-341); details: protein: recombinant; tags: N-terminal GST; dsDNA, one strand shown
T10 sequence: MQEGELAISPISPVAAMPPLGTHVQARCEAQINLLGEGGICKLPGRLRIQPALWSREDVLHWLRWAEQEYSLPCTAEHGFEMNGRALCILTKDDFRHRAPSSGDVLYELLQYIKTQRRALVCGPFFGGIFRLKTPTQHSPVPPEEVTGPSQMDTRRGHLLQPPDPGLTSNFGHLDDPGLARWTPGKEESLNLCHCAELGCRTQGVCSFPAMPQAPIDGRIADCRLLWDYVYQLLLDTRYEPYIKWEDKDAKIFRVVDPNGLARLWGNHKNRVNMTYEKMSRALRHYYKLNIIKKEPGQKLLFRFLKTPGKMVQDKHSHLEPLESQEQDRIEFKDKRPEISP
Summary of the method: as §1

[16] = target: T11, ELF5 (Homo sapiens, UniProt Q9UKW6-2 1-255); details: protein: recombinant; tags: N-terminal GST; dsDNA, one strand shown
T11 sequence: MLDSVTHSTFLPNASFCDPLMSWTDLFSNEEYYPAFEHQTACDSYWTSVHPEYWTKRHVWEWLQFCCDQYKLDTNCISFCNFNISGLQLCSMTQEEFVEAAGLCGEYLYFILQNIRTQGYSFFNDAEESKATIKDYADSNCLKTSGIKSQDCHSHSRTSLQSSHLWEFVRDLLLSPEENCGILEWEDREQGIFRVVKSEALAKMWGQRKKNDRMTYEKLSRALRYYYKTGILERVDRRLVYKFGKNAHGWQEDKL
Summary of the method: as §1

[17] = target: T12, ETV3 (Homo sapiens, UniProt P41162-2 1-143); details: protein: recombinant; tags: N-terminal GST; dsDNA, one strand shown
T12 sequence: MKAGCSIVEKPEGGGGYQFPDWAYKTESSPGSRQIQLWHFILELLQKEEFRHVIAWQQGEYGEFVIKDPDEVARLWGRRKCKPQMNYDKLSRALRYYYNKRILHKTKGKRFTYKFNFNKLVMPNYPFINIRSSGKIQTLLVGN
Summary of the method: as §1

[18] = target: ETV6 (Homo sapiens, UniProt P41212 1-452); details: protein: recombinant; tags: N-terminal GST; dsDNA, one strand shown
Summary of the method: as §1

ETV6, sequence (P41212 whole entry): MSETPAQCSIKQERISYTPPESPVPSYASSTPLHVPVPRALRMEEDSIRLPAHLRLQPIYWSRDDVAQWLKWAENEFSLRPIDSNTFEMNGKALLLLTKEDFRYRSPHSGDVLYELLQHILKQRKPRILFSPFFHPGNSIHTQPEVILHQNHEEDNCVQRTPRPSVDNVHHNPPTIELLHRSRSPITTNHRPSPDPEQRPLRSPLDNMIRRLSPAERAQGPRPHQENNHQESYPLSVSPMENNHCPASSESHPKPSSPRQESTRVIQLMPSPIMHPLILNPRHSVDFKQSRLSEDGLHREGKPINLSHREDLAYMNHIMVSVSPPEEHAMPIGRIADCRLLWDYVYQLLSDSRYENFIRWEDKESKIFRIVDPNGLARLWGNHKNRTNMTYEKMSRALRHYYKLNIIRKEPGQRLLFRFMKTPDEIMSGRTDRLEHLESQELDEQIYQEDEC
ELF4, sequence (Q99607 whole entry): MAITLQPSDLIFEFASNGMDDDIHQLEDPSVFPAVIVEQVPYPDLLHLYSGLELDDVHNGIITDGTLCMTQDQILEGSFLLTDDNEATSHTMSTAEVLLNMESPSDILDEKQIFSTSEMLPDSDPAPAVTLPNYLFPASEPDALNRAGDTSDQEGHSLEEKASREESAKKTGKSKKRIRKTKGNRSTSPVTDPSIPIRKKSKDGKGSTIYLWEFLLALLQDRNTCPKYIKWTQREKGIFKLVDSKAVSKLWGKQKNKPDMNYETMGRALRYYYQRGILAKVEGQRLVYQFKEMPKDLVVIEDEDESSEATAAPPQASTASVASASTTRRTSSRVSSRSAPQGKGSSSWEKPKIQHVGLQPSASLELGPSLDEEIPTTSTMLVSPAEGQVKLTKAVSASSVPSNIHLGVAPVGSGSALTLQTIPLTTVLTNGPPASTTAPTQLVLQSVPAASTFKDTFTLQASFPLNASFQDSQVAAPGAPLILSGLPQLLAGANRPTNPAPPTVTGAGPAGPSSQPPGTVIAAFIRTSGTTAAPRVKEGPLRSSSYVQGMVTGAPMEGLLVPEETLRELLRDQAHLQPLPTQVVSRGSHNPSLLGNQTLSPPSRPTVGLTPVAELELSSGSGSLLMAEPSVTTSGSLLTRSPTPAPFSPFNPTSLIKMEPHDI
ETV5, sequence (P41161 whole entry): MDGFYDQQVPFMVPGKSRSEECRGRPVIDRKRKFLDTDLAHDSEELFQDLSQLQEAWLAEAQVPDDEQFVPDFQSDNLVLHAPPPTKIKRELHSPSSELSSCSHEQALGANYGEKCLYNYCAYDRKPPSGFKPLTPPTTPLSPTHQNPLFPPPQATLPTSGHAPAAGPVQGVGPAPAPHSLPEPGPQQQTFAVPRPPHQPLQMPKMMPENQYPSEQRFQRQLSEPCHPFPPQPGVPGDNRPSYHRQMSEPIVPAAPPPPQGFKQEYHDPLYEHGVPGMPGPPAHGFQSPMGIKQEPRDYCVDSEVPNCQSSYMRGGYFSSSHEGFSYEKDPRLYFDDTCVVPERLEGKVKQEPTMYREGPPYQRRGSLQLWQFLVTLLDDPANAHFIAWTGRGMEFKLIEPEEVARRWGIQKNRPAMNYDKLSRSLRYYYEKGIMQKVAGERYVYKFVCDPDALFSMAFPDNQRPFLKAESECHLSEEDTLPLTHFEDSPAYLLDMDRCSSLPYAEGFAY
ETV1, sequence (P50549 whole entry): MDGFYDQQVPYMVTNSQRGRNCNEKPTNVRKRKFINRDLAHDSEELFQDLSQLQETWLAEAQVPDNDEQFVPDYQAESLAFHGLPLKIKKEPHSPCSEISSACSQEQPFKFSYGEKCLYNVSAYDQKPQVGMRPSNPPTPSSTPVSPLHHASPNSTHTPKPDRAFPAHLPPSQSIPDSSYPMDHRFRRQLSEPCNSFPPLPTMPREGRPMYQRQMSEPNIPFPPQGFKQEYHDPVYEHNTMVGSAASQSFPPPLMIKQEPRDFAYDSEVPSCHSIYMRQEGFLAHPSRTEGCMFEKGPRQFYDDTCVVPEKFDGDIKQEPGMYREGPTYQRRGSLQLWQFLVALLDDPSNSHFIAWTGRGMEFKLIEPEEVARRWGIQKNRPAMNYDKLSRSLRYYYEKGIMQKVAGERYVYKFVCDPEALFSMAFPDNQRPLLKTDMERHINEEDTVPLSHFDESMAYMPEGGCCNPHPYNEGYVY
HSF1, sequence (Q00613 whole entry): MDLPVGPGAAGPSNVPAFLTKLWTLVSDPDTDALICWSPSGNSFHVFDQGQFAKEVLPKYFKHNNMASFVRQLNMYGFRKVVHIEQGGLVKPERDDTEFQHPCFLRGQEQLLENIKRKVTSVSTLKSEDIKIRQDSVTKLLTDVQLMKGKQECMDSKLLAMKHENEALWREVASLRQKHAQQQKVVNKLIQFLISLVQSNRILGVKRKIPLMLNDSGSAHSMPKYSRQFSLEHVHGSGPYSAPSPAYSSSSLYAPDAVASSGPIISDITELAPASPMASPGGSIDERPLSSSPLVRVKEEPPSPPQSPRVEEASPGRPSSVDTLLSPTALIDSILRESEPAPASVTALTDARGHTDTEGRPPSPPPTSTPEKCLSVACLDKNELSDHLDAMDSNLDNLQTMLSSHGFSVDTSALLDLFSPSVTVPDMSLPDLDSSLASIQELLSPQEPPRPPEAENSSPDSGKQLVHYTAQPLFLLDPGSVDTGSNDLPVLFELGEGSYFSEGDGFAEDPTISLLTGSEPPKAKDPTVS
CRX, sequence (O43186 whole entry): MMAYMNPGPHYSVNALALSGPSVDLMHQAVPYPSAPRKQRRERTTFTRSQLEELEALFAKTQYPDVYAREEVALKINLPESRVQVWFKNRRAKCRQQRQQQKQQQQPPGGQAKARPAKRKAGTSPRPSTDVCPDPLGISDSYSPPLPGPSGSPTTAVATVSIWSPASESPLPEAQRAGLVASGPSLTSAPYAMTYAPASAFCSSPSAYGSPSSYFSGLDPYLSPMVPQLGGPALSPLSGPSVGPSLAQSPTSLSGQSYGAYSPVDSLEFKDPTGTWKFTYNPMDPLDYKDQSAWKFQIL

Which results are given for ATTATG?
binding signal [1]: 1.13 fold enrichment (6-mer frequency, TF over GST control); binding signal [2]: 1.26 fold enrichment (6-mer frequency, TF over GST control); binding signal [3]: 1.68 fold enrichment (6-mer frequency, TF over GST control); binding signal [4]: 1.42 fold enrichment (6-mer frequency, TF over GST control); binding signal [5]: 1.22 fold enrichment (6-mer frequency, TF over GST control); binding signal [6]: 1.11 fold enrichment (6-mer frequency, TF over GST control); binding signal [7]: 1.03 fold enrichment (6-mer frequency, TF over GST control); binding signal [8]: 1.48 fold enrichment (6-mer frequency, TF over GST control); binding signal [9]: 2.58 fold enrichment (6-mer frequency, TF over GST control); binding signal [10]: 1.21 fold enrichment (6-mer frequency, TF over GST control); binding signal [11]: 1.11 fold enrichment (6-mer frequency, TF over GST control); binding signal [12]: 1.27 fold enrichment (6-mer frequency, TF over GST control); binding signal [13]: 1.14 fold enrichment (6-mer frequency, TF over GST control); binding signal [14]: 1.19 fold enrichment (6-mer frequency, TF over GST control); binding signal [15]: 1.32 fold enrichment (6-mer frequency, TF over GST control); binding signal [16]: 1.14 fold enrichment (6-mer frequency, TF over GST control); binding signal [17]: 1.2 fold enrichment (6-mer frequency, TF over GST control); binding signal [18]: 1.33 fold enrichment (6-mer frequency, TF over GST control)
